Where a structure was tested more than once in an assay, its records may differ in their call. The source made the active and inactive calls. The calls were made as follows: active = hit-call score of the fitted dose curve at least 0.9, where 1 is the maximum; inactive = score below 0.9.
What was measured:
[1] = ATG_ISRE_CIS: Attagene CIS-FACTORIAL HepG2 Assay for human Interferon Regulatory Factor 1 (IRF1) binding to an Interferon-Stimulated Response Element (ISRE) (AID 2282948); conditions: HepG2 ISRE cis-reporter (Attagene), mRNA transcription readout; actives raise or lower the signal
In short: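 Multiplexed mRNA reporter readout in human liver HepG2 cells: cis-element-driven reporters transfected, compound added for 24 h, transcripts amplified, fluorescently labelled and sized by capillary electrophoresis; curve fitting bidirectional against DMSO.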

[2] = ATG_M_32_CIS: Attagene CIS-FACTORIAL HepG2 Assay for M32 Transcription Factor (Internal Marker) (AID 2282949); conditions: HepG2 Attagene cis-factorial M32 reporter, mRNA; actives raise or lower the signal;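 also: background control marker of the multiplexed CIS panel rather than a real target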
In short: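 Using DMSO as baseline, bidirectional curve fits were applied to reporter mRNA signals. These came from transiently transfected HepG2 cells exposed for 24 h, with RNA analysed by RT-PCR, FAM primer extension, HpaI digestion and CE.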

[3] = ATG_M_06_CIS: Attagene CIS-FACTORIAL HepG2 Assay for M06 Transcription Factor (Internal Marker) (AID 2282950); conditions: HepG2 Attagene CIS-FACTORIAL M06 internal marker reporter; actives raise or lower the signal
In short: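 Serves as a background control readout. Transfected HepG2 exposed to compounds for 24 h, then reporter transcripts quantified by fluorescent RT-PCR and capillary electrophoresis. Both directions fitted against DMSO baseline.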

[4] = target: Hypoxia-inducible factor 1-alpha (Homo sapiens) (UniProt Q16665); assay: ATG_HIF1a_CIS: Attagene CIS-FACTORIAL HepG2 Assay for human Hypoxia Inducible Factor 1 (HIF1A) (AID 2282951); conditions: HepG2 Attagene cis-factorial HIF1a reporter transcription; actives raise or lower the signal
In short: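 In this multiplexed cell assay, HepG2 cells bearing transfected cis reporters are dosed for 24 h and reporter mRNA is read by RT-PCR plus capillary electrophoresis; signal increases and decreases are both scored against DMSO.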

[5] = target: Hepatocyte nuclear factor 6 (Homo sapiens) (UniProt Q9UBC0); assay: ATG_HNF6_CIS: Attagene CIS-FACTORIAL HepG2 Assay for human Hepatocyte Nuclear Factor 6 (HNF6) (AID 2282952); conditions: HepG2 Attagene cis-factorial HNF6 reporter transcription; actives raise or lower the signal
In short: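 Endogenous transcription factor activity in human HepG2 liver cells was captured through cis-regulated reporter constructs. After 24 h treatment, reporter mRNA was measured by RT-PCR with capillary electrophoresis, and activity was fitted in both directions relative to DMSO.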

[6] = target: Heat shock factor protein 1 (Homo sapiens) (UniProt Q00613); assay: ATG_HSE_CIS: Attagene CIS-FACTORIAL HepG2 Assay for human Heat Shock Transcription Factor 1 (HSE) (AID 2282953); conditions: HepG2 HSE cis-reporter, Attagene RNA transcription; actives raise or lower the signal
In short: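 Endogenous transcription factor activity in transiently transfected HepG2, read as reporter mRNA by RT-PCR with fluorescent capillary electrophoresis after 24 h. Gain or loss of signal fitted versus DMSO baseline.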

[7] = ATG_MRE_CIS: Attagene CIS-FACTORIAL HepG2 Assay for human Metal Responsive Element (MRE) (AID 2282954); conditions: HepG2 MRE cis-reporter transcription, Attagene multiplex; actives raise or lower the signal
In short: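 Multiplexed cis-reporter assay in human HepG2 liver cells, 24 h incubation with test chemical. Reporter transcripts measured by RT-PCR and capillary electrophoresis; values from bidirectional curve fitting versus DMSO.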

[8] = ATG_PBREM_CIS: Attagene CIS-FACTORIAL HepG2 Assay for human Phenobarbital-responsive Enhancer Module (PBREM) (AID 2282955); conditions: HepG2 PBREM cis-reporter, Attagene multiplexed transcription; actives raise or lower the signal
In short: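 After a 24 h incubation with test chemical, transfected HepG2 cells yield total RNA; reporter-specific RT-PCR products are fluorescently labelled, HpaI-digested and resolved by capillary electrophoresis against ROX size standards.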

[9] = target: Paired box protein Pax-6 (Homo sapiens) (UniProt P26367); assay: ATG_Pax6_CIS: Attagene CIS-FACTORIAL HepG2 Assay for human Paired Box 6 (PAX6) (AID 2282956); conditions: HepG2 CIS-FACTORIAL PAX6 reporter transcription, RNA readout; actives raise or lower the signal
In short: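 Fluorescent RT-PCR products separated by capillary electrophoresis report PAX6-linked promoter mRNA in HepG2 cells 24 h post-dose. Curves fitted bidirectionally, DMSO as negative control.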

[10] = ATG_PXRE_CIS: Attagene CIS-FACTORIAL HepG2 Assay for human Pregnane X Receptor Element (PXRE) (AID 2282957); conditions: HepG2 Attagene CIS-FACTORIAL PXRE reporter, mRNA; actives raise or lower the signal
In short: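 Endogenous transcription factor activity in HepG2 was gauged through induction of reporter mRNA driven by a cis-regulating promoter element, sampled 24 h post-treatment. Activity was fitted in both directions against DMSO negative control.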

[11] = ATG_PPRE_CIS: Attagene CIS-FACTORIAL HepG2 Assay for human Peroxisome Proliferator-activated Response Element (PPRE) (AID 2282958); conditions: HepG2 PPRE cis-element reporter, Attagene transcription factor profiling; actives raise or lower the signal
In short: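 Multiplexed reporter transcription units under cis-regulatory promoters were transfected into HepG2 cells to capture endogenous factor activity. A 24 h incubation preceded RNA isolation and fluorescent RT-PCR fragment analysis.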

[12] = ATG_RORE_CIS: Attagene CIS-FACTORIAL HepG2 Assay for human RAR-related Orphan Receptor Element (RORE) (AID 2282959); conditions: HepG2 Attagene cis-factorial RORE reporter, mRNA; actives raise or lower the signal
In short: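 Fluorescence intensity of reporter-specific cDNA fragments, separated by capillary electrophoresis, gives the signal. Source: HepG2 liver cells transiently transfected with cis-element reporters and exposed 24 h; DMSO-normalized bidirectional fit.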

[13] = ATG_Sox_CIS: Attagene CIS-FACTORIAL HepG2 Assay for human SRY-box transcription factor (SOX) (AID 2282960); conditions: HepG2 Attagene cis-factorial SOX reporter, mRNA; actives raise or lower the signal
In short: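 After 24 h of chemical treatment, transfected HepG2 reporter cells are lysed for total RNA. Transcript levels come from RT-PCR with labelled primer extension and capillary electrophoresis, analysed bidirectionally versus DMSO.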

[14] = target: Transcription factor Sp1 (Homo sapiens) (UniProt P08047); assay: ATG_Sp1_CIS: Attagene CIS-FACTORIAL HepG2 Assay for human Specificity Protein 1 (Sp1) (AID 2282961); conditions: HepG2 Sp1 cis-reporter transcription, actives raise or lower the signal
In short: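 Sp1-driven reporter mRNA, read as capillary electrophoresis fluorescence after RT-PCR, in transiently transfected HepG2 cells dosed for 24 h; signal change in either direction relative to DMSO.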

[15] = ATG_SREBP_CIS: Attagene CIS-FACTORIAL HepG2 Assay for human Sterol Regulatory Element Binding (SREBP) (AID 2282962); conditions: HepG2 Attagene cis-factorial SREBP reporter, mRNA; actives raise or lower the signal
In short: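 Endogenous factor activity is measured in HepG2 through multiplexed reporter units under cis-element control. Following a 24 h incubation, reporter transcripts are reverse-transcribed, PCR-amplified and sized by capillary electrophoresis; activity is fitted in both directions relative to DMSO.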

[16] = target: Signal transducer and activator of transcription 3 (Homo sapiens) (UniProt P40763); assay: ATG_STAT3_CIS: Attagene CIS-FACTORIAL HepG2 Assay for human Signal Transducer and Activator of Transcription 3 (STAT3) (AID 2282963); conditions: HepG2, Attagene cis-factorial STAT3 reporter transcription; actives raise or lower the signal
In short: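 Cis-factorial format: endogenous transcription factors in HepG2 drive transfected reporter units. After 24 h treatment, reporter RNA was reverse-transcribed, amplified, FAM-labelled and HpaI-digested before CE analysis; activity scored in both directions against DMSO.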

[17] = ATG_TA_CIS: Attagene CIS-FACTORIAL HepG2 Assay for human TA Basal Promoter (AID 2282964); conditions: HepG2 Attagene CIS-factorial TA basal promoter reporter; actives raise or lower the signal
In short: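 Background-control readout: TA basal promoter reporter mRNA, fitted in both directions relative to DMSO. Measured by RT-PCR and capillary electrophoresis 24 hours after treating HepG2 human liver cells transiently carrying multiplexed cis-regulated reporter constructs.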

[18] = ATG_TCF_b_cat_CIS: Attagene CIS-FACTORIAL HepG2 Assay for human T-Cell-Factor with beta-catenin (TCF/b-cat) (AID 2282965); conditions: HepG2 TCF/beta-catenin cis-reporter transcription, actives raise or lower the signal
In short: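 Endogenous TCF/LEF activity read as reporter transcript level via RT-PCR and capillary electrophoresis fluorescence in transfected HepG2, 24 h exposure; gain or loss of signal fitted against DMSO controls.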

[19] = ATG_TAL_CIS: Attagene CIS-FACTORIAL HepG2 Assay for human TAL Basal Promoter (AID 2282966); conditions: HepG2 Attagene cis-factorial TAL promoter reporter; actives raise or lower the signal;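 also: background control endpoint measuring basal TAL promoter reporter mRNA not a specific factor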
In short: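 Endogenous transcription-factor activity is sensed in HepG2 cells through transfected cis-promoter reporter constructs. After 24 h dosing, reporter transcripts are quantified by RT-PCR and capillary electrophoresis. Gain or loss of signal is fitted relative to DMSO.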

[20] = ATG_TGFb_CIS: Attagene CIS-FACTORIAL HepG2 Assay for human Transforming Growth Factor (TGF) (AID 2282967); conditions: HepG2 Attagene CIS TGFb reporter, mRNA transcription; actives raise or lower the signal
In short: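 Endogenous TGFB1-linked transcription factor activity read as reporter mRNA via RT-PCR and capillary electrophoresis, 24 h after dosing transiently transfected HepG2 cells. Gain or loss of signal fitted relative to DMSO.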

Measured: AC50

Signal transducer and activator of transcription 3 (Homo sapiens), sequence (P40763 whole entry, looked up): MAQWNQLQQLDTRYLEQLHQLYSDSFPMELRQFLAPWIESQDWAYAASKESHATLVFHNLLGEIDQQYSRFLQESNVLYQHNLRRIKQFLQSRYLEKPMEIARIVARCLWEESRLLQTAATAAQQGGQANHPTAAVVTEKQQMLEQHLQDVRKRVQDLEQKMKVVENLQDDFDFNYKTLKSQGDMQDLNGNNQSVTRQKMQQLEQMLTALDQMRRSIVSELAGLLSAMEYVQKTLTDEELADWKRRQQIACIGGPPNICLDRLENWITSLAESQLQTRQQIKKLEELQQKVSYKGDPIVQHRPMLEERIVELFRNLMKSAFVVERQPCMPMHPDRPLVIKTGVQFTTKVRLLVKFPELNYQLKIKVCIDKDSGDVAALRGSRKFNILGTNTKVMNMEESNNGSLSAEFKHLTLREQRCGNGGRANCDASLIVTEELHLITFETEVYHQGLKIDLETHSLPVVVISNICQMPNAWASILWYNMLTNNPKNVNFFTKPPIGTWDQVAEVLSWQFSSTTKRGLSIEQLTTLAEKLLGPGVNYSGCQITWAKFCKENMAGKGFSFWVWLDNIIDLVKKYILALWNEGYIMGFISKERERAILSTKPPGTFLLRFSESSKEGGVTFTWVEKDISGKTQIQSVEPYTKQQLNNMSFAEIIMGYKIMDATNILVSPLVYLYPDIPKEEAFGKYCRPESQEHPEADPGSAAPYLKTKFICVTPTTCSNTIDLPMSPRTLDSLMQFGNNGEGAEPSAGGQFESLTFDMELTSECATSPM
Heat shock factor protein 1 (Homo sapiens), sequence (Q00613 whole entry, looked up): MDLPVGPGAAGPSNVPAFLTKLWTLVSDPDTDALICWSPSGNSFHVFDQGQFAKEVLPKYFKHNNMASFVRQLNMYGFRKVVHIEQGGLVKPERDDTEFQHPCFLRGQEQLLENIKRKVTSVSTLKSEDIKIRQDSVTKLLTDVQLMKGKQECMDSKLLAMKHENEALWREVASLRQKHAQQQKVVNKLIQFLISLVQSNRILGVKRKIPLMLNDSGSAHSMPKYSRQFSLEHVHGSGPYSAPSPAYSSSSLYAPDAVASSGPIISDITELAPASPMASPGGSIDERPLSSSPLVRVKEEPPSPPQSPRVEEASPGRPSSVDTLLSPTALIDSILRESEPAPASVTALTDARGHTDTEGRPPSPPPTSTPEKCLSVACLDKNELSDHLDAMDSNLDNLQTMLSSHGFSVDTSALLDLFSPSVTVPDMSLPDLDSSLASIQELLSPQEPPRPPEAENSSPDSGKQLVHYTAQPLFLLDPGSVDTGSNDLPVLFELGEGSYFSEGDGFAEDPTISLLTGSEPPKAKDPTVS
Transcription factor Sp1 (Homo sapiens), sequence (P08047 whole entry, looked up): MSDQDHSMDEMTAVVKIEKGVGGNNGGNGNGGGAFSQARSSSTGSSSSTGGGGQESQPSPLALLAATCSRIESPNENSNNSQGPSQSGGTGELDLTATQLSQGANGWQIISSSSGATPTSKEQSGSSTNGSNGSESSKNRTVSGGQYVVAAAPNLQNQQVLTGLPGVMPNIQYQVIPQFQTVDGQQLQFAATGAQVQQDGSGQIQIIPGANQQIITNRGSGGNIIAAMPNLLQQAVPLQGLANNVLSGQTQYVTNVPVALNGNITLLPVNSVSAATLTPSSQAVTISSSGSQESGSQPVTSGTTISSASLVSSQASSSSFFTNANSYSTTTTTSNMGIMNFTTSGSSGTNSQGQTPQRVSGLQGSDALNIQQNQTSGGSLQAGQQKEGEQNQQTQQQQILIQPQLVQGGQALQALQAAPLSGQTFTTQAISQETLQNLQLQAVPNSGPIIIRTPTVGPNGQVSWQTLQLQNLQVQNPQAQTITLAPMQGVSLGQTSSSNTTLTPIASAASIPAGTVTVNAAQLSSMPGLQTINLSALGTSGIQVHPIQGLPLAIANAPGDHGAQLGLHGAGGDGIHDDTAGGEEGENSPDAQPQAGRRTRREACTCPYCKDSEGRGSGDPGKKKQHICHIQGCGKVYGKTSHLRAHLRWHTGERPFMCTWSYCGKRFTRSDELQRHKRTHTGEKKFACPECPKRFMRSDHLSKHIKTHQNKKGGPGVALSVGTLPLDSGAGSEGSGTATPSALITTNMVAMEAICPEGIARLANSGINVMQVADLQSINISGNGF
Hepatocyte nuclear factor 6 (Homo sapiens), sequence (Q9UBC0 whole entry, looked up): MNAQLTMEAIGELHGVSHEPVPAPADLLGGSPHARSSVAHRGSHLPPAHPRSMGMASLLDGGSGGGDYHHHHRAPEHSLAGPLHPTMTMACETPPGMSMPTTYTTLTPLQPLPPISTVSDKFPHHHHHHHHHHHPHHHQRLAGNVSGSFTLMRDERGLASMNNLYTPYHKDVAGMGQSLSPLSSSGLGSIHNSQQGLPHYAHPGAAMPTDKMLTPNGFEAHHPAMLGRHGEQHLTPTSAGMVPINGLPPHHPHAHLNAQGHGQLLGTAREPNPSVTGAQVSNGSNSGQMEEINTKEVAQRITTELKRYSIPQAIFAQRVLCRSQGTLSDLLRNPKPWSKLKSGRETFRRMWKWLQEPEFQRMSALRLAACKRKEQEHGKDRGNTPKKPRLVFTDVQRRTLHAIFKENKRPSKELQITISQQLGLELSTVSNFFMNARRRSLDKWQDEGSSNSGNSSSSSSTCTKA
Hypoxia-inducible factor 1-alpha (Homo sapiens), sequence (Q16665 whole entry, looked up): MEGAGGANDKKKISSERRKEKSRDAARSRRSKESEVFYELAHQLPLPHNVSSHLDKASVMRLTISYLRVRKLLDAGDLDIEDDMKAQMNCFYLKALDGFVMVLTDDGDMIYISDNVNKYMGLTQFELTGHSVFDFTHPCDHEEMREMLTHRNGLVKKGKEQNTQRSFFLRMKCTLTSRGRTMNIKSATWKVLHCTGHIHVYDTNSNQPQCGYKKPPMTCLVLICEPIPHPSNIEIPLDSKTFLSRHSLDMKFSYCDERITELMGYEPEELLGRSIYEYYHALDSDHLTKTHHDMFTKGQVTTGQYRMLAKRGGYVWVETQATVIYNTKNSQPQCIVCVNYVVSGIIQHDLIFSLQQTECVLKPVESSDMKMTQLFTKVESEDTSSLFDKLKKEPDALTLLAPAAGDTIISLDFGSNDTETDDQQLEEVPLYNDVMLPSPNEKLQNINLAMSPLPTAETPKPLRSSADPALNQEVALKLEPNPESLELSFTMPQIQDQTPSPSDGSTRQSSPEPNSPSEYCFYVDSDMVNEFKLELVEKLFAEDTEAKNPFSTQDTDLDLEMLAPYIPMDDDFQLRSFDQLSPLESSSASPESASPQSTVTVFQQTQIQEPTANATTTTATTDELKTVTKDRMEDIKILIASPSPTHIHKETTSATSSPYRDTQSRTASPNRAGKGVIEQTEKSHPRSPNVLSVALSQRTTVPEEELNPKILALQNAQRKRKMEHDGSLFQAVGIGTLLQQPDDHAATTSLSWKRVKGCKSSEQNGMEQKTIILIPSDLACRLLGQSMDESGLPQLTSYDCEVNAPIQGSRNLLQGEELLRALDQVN
Paired box protein Pax-6 (Homo sapiens), sequence (P26367 whole entry, looked up): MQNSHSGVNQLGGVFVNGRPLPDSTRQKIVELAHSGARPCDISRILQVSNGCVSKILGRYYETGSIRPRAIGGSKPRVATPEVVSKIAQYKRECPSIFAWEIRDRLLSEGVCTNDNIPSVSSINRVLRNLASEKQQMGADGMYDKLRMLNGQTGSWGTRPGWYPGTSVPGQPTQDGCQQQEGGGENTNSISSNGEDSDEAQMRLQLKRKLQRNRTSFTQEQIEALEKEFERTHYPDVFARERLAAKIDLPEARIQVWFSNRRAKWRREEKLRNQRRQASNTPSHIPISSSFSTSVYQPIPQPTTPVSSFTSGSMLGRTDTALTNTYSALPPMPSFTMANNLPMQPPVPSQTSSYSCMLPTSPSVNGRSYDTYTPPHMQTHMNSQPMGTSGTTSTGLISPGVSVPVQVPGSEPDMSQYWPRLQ

CCCCOC(=O)COC(=O)c1ccccc1C(=O)OCCCC
active: [10] 40.9 µM | [11] 42.6 µM | [12] 53.2 µM
inactive: [1] | [2] | [3] | [4] | [5] | [6] | [7] | [8] | [9] | [13] | [14] | [15] | [16] | [17] | [18] | [19]

C1CCC(C2CCCCC2)CC1
inactive: [1] | [2] | [3] | [4] | [5] | [6] | [7] | [8] | [9] | [10] | [11] | [12] | [13] | [15] | [16] | [17] | [18] | [19]

Cc1cc(Cl)ccc1N
active: [10] 32.8 µM
inactive: [1] | [2] | [3] | [4] | [5] | [6] | [7] | [8] | [9] | [10] | [11] | [12] | [13] | [14] | [15] | [16] | [17] | [18] | [19] | [20]

O=C(NC(=O)c1c(F)cccc1F)Nc1cc(Cl)c(Oc2ncc(C(F)(F)F)cc2Cl)c(Cl)c1
inactive: [1] | [2] | [3] | [4] | [5] | [6] | [7] | [8] | [9] | [10] | [11] | [12] | [13] | [15] | [16] | [17] | [18] | [19] | [20]

CC(C)CC(C)(c1ccc(O)cc1)c1ccc(O)cc1
inactive: [2] | [3] | [4] | [5] | [8] | [12] | [13] | [14] | [15] | [16] | [17] | [19] | [20]
active: [1] 11.1 µM | [6] 17 µM | [7] 16.6 µM | [9] 17.2 µM | [10] 2.92 µM | [11] 15.3 µM | [18] 11.1 µM

O=C(O)COc1ccc(Cl)cc1
inactive: [1] | [2] | [3] | [4] | [5] | [6] | [7] | [8] | [9] | [10] | [11] | [13] | [14] | [15] | [16] | [17] | [18] | [20]

Brc1c(Br)c(Br)c(Oc2c(Br)c(Br)c(Br)c(Br)c2Br)c(Br)c1Br
inactive: [1] | [2] | [3] | [4] | [5] | [6] | [7] | [8] | [9] | [10] | [11] | [12] | [13] | [14] | [15] | [16] | [17] | [18] | [19] | [20]

Cc1cc(Cl)ccc1OC(C)C(=O)O (configuration not stated)
inactive: [1] | [2] | [3] | [4] | [5] | [6] | [7] | [8] | [9] | [10] | [12] | [13] | [14] | [15] | [16] | [17] | [18] | [19] | [20]
active: [11] 68.4 µM

CC(C=O)Cc1ccc2c(c1)OCO2 (configuration not stated)
inactive: [1] | [2] | [3] | [4] | [5] | [6] | [7] | [8] | [9] | [11] | [12] | [13] | [14] | [15] | [16] | [17] | [18] | [19] | [20]
active: [10] 17 µM

N#Cc1cccnc1
inactive: [1] | [2] | [3] | [4] | [5] | [6] | [7] | [8] | [9] | [10] | [11] | [12] | [13] | [15] | [16] | [17] | [18] | [19] | [20]

O=C(CCl)Nc1ccccc1
active: [1] 54.9 µM | [2] 134 µM | [4] 69.2 µM | [6] 49 µM | [7] 56.4 µM | [9] 72.6 µM | [10] 33.4 µM | [11] 3.66 µM | [13] 32.9 µM | [14] 25.8 µM | [15] 6.32 µM
inactive: [3] | [5] | [8] | [12] | [16] | [17] | [18] | [19] | [20]

O=C1C=CC(=O)c2ccccc21
inactive: [1] | [2] | [3] | [4] | [5] | [6] | [7] | [8] | [9] | [10] | [11] | [12] | [13] | [14] | [15] | [16] | [18] | [19]
